Results filed as inconclusive are left out. The source made the active and inactive calls. Rule for the calls, unless noted: active = hit-call score of the fitted dose curve at least 0.9, where 1 is the maximum; inactive = score below 0.9.
Assays:
[1] = target: Nuclear respiratory factor 1 (Homo sapiens) (UniProt Q16656); assay: ATG_NRF1_CIS: Attagene CIS-FACTORIAL HepG2 Assay for human Nuclear Respiratory Factor 1 (NRF1) Orphan Gene (AID 2282987); settings: HepG2 NRF1 cis-element reporter, Attagene multiplex; actives raise or lower the signal
Sequence of Nuclear respiratory factor 1 (Homo sapiens) (Q16656 whole entry, looked up): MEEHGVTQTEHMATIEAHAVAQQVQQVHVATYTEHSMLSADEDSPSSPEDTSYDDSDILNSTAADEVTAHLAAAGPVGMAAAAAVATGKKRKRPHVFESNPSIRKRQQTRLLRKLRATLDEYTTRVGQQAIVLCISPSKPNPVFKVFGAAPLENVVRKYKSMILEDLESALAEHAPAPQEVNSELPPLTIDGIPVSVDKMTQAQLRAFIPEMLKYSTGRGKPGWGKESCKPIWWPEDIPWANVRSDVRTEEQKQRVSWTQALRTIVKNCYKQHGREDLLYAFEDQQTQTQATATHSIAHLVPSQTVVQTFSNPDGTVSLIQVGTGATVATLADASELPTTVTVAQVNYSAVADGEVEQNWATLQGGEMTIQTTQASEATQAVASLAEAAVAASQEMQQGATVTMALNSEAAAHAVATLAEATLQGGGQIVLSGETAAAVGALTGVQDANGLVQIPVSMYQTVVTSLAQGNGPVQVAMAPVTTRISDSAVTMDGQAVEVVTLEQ
In short: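 Endogenous NRF1-driven reporter transcription in transfected HepG2 cells after 24 h treatment. Readout: RT-PCR products, 6-FAM labelled and resolved by capillary electrophoresis; changes fitted both directions relative to DMSO.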

[2] = ATG_NFI_CIS: Attagene CIS-FACTORIAL HepG2 Assay for human Nuclear Factor I (NFI) (AID 2282989); settings: HepG2 cis-regulatory reporter, NFI response element transcription; actives raise or lower the signal
In short: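 Transient MRTU transfection of HepG2 → 24 h chemical dosing → total RNA, oligo(dT) RT → PCR, 6-FAM primer extension, HpaI cut → capillary electrophoresis. Endpoint fitted bidirectionally relative to DMSO.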

[3] = target: Myc proto-oncogene protein (Homo sapiens) (UniProt P01106); assay: ATG_Myc_CIS: Attagene CIS-FACTORIAL HepG2 Assay for human Myelocytomatosis (Myc) Proto-Oncogene Transcription Factor (AID 2282990); settings: HepG2, Attagene cis-reporter transcription factor activity; actives raise or lower the signal
Sequence of Myc proto-oncogene protein (Homo sapiens) (P01106 whole entry, looked up, the tested form may be a part): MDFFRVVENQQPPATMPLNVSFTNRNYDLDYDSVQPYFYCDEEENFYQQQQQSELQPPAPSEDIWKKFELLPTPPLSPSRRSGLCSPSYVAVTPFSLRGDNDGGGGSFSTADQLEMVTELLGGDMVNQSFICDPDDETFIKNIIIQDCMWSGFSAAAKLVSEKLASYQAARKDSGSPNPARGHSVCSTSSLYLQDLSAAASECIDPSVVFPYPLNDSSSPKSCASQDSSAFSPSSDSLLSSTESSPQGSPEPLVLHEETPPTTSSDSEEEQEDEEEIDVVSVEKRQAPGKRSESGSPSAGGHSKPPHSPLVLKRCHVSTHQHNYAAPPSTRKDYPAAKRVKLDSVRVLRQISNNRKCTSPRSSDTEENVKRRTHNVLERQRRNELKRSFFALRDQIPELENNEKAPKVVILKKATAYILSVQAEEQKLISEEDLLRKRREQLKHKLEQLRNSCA
In short: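 Read-out: fluorescent reporter mRNA fragments resolved by capillary electrophoresis after RT-PCR. Human HepG2 liver cells carried transfected cis-element reporter units and were dosed for 24 h. Gain or loss of signal fitted relative to DMSO baseline.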

[4] = ATG_NRF2_ARE_CIS: Attagene CIS-FACTORIAL HepG2 Assay for human Nuclear Factor Erythroid 2 Related Factor 2 (NFR2) response to Antioxidant Response Elements (ARE) (AID 2282992); settings: HepG2 Attagene ARE/NRF2 reporter, transcription factor activity; actives raise or lower the signal;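 for AC50: reporter mRNA level measured by RT-PCR and capillary electrophoresis fluorescence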
In short: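 Fluorescence intensity of reporter-specific cDNA fragments, separated by capillary electrophoresis, reflects mRNA induction in transfected HepG2 cells at 24 h. Activity is fitted bidirectionally, DMSO serving as baseline.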

[5] = ATG_Oct_MLP_CIS: Attagene CIS-FACTORIAL HepG2 Assay for human Octamer-Binding Transcription Factor (Oct) (AID 2282993); settings: HepG2 Attagene cis-factorial Oct reporter, mRNA; actives raise or lower the signal
In short: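 Transient MRTU transfection of HepG2 → 24 h compound treatment → RNA isolation, reverse transcription, PCR → 6-FAM primer extension, HpaI digest → capillary electrophoresis. Activity fitted both directions against DMSO.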

[6] = target: Cellular tumor antigen p53 (Homo sapiens) (UniProt P04637); assay: ATG_p53_CIS: Attagene CIS-FACTORIAL HepG2 Assay for human p53 Transcription Factor (AID 2282994); settings: HepG2 p53 cis-element reporter, Attagene mRNA; actives raise or lower the signal
Sequence of Cellular tumor antigen p53 (Homo sapiens) (P04637 whole entry, looked up): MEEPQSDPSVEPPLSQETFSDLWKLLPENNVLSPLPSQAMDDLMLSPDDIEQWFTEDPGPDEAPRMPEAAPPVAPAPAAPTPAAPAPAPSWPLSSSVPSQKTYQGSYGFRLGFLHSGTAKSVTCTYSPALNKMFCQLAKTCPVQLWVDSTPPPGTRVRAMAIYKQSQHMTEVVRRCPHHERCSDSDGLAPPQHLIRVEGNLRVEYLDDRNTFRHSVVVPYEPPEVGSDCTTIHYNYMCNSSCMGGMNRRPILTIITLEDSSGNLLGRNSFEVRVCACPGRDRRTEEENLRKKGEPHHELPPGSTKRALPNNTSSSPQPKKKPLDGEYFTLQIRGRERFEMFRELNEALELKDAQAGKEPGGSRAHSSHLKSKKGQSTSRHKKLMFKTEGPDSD
In short: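 Transiently transfected HepG2 (multiple cis reporter transcription units); exposure 24 h; reporter RNA via RT-PCR, 6-FAM extension, 2 h HpaI digest at 37 C, CE detection; DMSO baseline.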

[7] = BSK_3C_uPAR: BioMAP Diversity Plus: 3C Assay for Urokinase-type plasminogen activator receptor (uPAR) Biomarker Activity (AID 2282998); settings: BioMAP 3C HUVEC, uPAR biomarker ELISA; actives raise or lower the signal
In short: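 ELISA readout of uPAR on human vascular endothelium (umbilical vein primary cells), taken 24 h after chemical dosing. Increases and decreases are both fitted relative to DMSO vehicle.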

[8] = BSK_3C_VCAM1: BioMAP Diversity Plus: 3C Assay for Vascular cell adhesion molecule 1 (VCAM1) Biomarker Activity (AID 2282999); settings: BioMAP 3C HUVEC, VCAM1 ELISA, cytokine-stimulated; actives raise or lower the signal
In short: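 HUVEC primary cells, 24 h compound exposure; VCAM-1 by ELISA; gain/loss of signal fitted bidirectionally vs DMSO baseline.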

[9] = BSK_4H_Eotaxin3: BioMAP Diversity Plus: 4H Assay for Eotaxin 3 Biomarker Activity (AID 2283000); settings: primary human endothelial cells (HUVEC); actives raise or lower the signal;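 note: CCL26 protein level quantified by ELISA in parallel with SRB cytotoxicity check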
In short: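 Endothelial primary cells (human umbilical vein) exposed to compound for 24 h. ELISA detection of Eotaxin-3.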

[10] = read-out: Intercellular Adhesion Molecule 1 (ICAM1), ICAM1 (gene 3383); assay: BSK_3C_ICAM1: BioMAP Diversity Plus: 3C Assay for Intercellular Adhesion Molecule 1 (ICAM1) Biomarker Activity (AID 2283003); settings: primary human endothelial cells (HUVEC); actives raise or lower the signal
In short: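 Chemicals are dosed onto primary human umbilical vein endothelium (3C system). After 24 h, ICAM-1 is measured by ELISA, and responses are fitted bidirectionally relative to DMSO.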

[11] = target: human Retinoic Acid Receptor beta (RARb), RARB (gene 5915) (UniProt P10826); assay: ATG_RARb_TRANS: Attagene TRANS-FACTORIAL HepG2 Assay for human Retinoic Acid Receptor beta (AID 2283004; active = hit-call score of the fitted dose curve at least 0.9, where 1 is the maximum)
Sequence of human Retinoic Acid Receptor beta (RARb), RARB (gene 5915) (P10826 whole entry, looked up, the tested form may be a part): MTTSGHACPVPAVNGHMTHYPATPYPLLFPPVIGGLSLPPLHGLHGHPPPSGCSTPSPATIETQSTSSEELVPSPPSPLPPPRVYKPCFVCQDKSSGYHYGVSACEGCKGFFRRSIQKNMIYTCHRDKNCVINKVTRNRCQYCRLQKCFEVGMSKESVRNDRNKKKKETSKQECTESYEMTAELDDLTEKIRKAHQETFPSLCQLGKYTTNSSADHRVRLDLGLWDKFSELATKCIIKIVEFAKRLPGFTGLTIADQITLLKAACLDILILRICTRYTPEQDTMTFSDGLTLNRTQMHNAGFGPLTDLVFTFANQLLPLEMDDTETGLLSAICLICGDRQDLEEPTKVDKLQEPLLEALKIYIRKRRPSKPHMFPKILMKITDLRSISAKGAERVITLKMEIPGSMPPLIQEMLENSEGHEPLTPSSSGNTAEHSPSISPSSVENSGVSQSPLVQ
In short: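 HepG2, transient MRTU transfection, NR–Gal4 chimera, 24 h treatment; RT-PCR plus CE fluorescence detection of reporter mRNA; gain of signal vs DMSO.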

[12] = BSK_3C_Proliferation: Cell Proliferation Assessment in the BioMAP Diversity Plus: 3C Assay (AID 2283006); settings: primary human endothelial cells (HUVEC);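 for AC50: potency may reflect either rise or fall in cell number versus DMSO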
In short: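 Cells (human umbilical vein endothelial, sub-confluent) receive test chemical; after 48 h they are fixed in 10% trichloroacetic acid, stained with 0.1% SRB and read at 560 nm. Activity is referenced to DMSO, fitting increases and decreases.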

[13] = target: Peroxisome proliferator-activated receptor gamma (Homo sapiens) (UniProt P37231); assay: ATG_PPARg_TRANS: Attagene TRANS-FACTORIAL HepG2 Assay for human Peroxisome Proliferator-activated Receptor-gamma (PPARg) (AID 2283007; active = hit-call score of the fitted dose curve at least 0.9, where 1 is the maximum)
Sequence of Peroxisome proliferator-activated receptor gamma (Homo sapiens) (P37231 whole entry, looked up, the tested form may be a part): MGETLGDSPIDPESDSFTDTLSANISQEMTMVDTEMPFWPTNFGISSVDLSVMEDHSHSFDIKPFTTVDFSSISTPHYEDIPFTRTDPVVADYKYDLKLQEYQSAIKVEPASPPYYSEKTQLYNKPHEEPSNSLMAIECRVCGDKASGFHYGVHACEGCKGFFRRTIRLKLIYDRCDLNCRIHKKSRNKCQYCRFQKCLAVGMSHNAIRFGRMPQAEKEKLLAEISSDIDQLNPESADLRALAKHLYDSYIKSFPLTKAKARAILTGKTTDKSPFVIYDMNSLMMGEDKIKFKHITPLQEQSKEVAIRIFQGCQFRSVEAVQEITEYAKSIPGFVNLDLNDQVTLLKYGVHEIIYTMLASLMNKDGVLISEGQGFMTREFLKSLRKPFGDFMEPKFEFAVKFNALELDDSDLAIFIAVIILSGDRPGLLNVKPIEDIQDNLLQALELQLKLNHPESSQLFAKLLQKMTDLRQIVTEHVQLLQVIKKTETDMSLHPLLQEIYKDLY
In short: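 After 24 h of chemical exposure, transfected HepG2 cells carrying PPARγ-Gal4 chimera reporter constructs are lysed for RNA. Reporter transcripts are measured by RT-PCR and capillary electrophoresis with fluorescent labelling, and gain of signal is fitted versus DMSO.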

[14] = target: Nuclear receptor subfamily 1 group I member 2 (Homo sapiens) (UniProt O75469); assay: ATG_PXR_TRANS: Attagene TRANS-FACTORIAL HepG2 Assay for human Pregnane X Receptor (PXR) (AID 2283008; active = hit-call score of the fitted dose curve at least 0.9, where 1 is the maximum)
Sequence of Nuclear receptor subfamily 1 group I member 2 (Homo sapiens) (O75469 whole entry, looked up, the tested form may be a part): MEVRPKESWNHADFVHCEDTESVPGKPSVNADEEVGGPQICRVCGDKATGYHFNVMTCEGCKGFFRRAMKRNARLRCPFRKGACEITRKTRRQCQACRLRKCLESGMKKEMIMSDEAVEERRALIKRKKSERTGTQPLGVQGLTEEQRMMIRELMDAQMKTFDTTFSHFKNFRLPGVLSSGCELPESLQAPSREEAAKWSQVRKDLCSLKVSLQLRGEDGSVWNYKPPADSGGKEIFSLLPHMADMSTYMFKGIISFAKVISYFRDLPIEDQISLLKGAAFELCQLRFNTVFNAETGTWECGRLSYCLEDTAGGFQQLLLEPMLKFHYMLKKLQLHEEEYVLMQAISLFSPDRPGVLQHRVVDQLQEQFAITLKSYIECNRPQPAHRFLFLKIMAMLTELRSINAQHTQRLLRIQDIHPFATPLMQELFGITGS
In short: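 Transient HepG2 transfectants carrying multiplexed reporter transcription units; PXR activity read through a Gal4 chimera. 24 h exposure. RT-PCR/CE fluorescence; upward curve fit referenced to DMSO.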

[15] = target: human Retinoic Acid Receptor gamma (RARg), RARG (gene 5916) (UniProt P13631); assay: ATG_RARg_TRANS: Attagene TRANS-FACTORIAL HepG2 Assay for human Retinoic Acid Receptor gamma (RARg) (AID 2283009; active = hit-call score of the fitted dose curve at least 0.9, where 1 is the maximum)
Sequence of human Retinoic Acid Receptor gamma (RARg), RARG (gene 5916) (P13631 whole entry, looked up, the tested form may be a part): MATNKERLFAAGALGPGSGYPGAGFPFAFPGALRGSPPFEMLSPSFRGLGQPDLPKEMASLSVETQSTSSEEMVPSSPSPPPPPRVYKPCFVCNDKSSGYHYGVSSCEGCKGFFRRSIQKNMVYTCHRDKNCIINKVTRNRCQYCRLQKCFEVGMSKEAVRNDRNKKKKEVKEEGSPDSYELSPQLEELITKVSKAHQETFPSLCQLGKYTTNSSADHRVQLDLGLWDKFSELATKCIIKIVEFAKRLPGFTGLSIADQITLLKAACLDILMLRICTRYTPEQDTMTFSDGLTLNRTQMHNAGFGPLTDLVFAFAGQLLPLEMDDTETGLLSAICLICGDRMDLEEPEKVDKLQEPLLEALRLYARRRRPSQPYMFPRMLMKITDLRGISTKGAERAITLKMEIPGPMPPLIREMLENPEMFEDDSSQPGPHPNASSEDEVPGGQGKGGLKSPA
In short: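 TRANS format measured activity of exogenous NR-GAL4 fusion (RARg) in transfected HepG2 liver cells after 24 h dosing. Induced reporter RNA was detected by RT-PCR/capillary electrophoresis fluorescence, analysed in the positive direction against DMSO.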

[16] = ATG_NF_kB_CIS: Attagene CIS-FACTORIAL HepG2 Assay for human Nuclear Factor Kappa B (NF-kB) (AID 2282991); settings: HepG2 Attagene cis-factorial NF-kB reporter mRNA; actives raise or lower the signal
In short: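 Readout is reporter transcript level, gain or loss versus DMSO, measured 24 h post-dose via RT-PCR, fluorescent labelling and capillary electrophoresis. Human HepG2 liver cells carried transiently transfected CIS reporter constructs reflecting endogenous factors.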

[17] = target: human Peroxisome Proliferator-activated Receptor delta (PPARd), PPARD (gene 5467) (UniProt Q03181); assay: ATG_PPARd_TRANS: Attagene TRANS-FACTORIAL HepG2 Assay for human Peroxisome Proliferator-activated Receptor delta (PPARd) (AID 2283002; active = hit-call score of the fitted dose curve at least 0.9, where 1 is the maximum)
Sequence of human Peroxisome Proliferator-activated Receptor delta (PPARd), PPARD (gene 5467) (Q03181 whole entry, looked up, the tested form may be a part): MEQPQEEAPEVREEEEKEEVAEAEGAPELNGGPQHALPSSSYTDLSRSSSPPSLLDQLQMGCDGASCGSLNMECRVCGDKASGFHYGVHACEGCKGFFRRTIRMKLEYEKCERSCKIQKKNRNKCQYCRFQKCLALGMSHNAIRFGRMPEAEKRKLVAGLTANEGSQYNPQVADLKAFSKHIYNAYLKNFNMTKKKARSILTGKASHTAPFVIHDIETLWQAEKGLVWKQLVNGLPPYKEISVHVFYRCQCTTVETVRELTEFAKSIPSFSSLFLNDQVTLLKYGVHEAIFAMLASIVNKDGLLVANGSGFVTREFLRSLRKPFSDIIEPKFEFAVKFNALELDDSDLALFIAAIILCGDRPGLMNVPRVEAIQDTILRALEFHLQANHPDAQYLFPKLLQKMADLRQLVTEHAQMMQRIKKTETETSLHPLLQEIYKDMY
In short: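 Read-out: reporter mRNA induction, quantified by fluorescent RT-PCR products resolved by capillary electrophoresis. Human HepG2 liver cells carried transiently transfected Gal4-UAS reporter constructs with chimeric NR-Gal4 fusions. Cells were dosed for 24 h; DMSO served as baseline.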

[18] = target: Retinoic acid receptor alpha (Homo sapiens) (UniProt P10276); assay: ATG_RARa_TRANS: Attagene TRANS-FACTORIAL HepG2 Assay for human Retinoic Acid Receptor alpha (RARa) (AID 2283005; active = hit-call score of the fitted dose curve at least 0.9, where 1 is the maximum)
Sequence of Retinoic acid receptor alpha (Homo sapiens) (P10276 whole entry, looked up, the tested form may be a part): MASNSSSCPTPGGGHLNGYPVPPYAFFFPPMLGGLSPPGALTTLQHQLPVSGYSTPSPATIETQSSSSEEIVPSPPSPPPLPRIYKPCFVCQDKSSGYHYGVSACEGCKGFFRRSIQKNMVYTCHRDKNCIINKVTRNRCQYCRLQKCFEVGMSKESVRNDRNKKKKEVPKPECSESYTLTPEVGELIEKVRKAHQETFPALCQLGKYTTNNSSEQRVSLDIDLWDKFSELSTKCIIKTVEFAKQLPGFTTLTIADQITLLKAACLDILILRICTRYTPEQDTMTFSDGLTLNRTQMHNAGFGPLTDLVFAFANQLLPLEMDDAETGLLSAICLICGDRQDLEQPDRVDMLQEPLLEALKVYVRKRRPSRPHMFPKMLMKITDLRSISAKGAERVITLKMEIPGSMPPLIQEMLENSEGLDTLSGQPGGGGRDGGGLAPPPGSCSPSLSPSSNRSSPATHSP
In short: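 HepG2 transiently transfected with multiplex GAL4-UAS reporter units including a human RARa–GAL4 chimera; 24 h compound exposure. Reporter mRNA quantified by RT-PCR, 6-FAM labeling and capillary electrophoresis; gain of signal versus DMSO.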

[19] = target: human Peroxisome Proliferator-activated Receptor alpha (PPARa), PPARA (gene 5465) (UniProt Q07869); assay: ATG_PPARa_TRANS: Attagene TRANS-FACTORIAL HepG2 Assay for human Peroxisome Proliferator-activated Receptor alpha (PPARa) (AID 2283001; active = hit-call score of the fitted dose curve at least 0.9, where 1 is the maximum)
Sequence of human Peroxisome Proliferator-activated Receptor alpha (PPARa), PPARA (gene 5465) (Q07869 whole entry, looked up): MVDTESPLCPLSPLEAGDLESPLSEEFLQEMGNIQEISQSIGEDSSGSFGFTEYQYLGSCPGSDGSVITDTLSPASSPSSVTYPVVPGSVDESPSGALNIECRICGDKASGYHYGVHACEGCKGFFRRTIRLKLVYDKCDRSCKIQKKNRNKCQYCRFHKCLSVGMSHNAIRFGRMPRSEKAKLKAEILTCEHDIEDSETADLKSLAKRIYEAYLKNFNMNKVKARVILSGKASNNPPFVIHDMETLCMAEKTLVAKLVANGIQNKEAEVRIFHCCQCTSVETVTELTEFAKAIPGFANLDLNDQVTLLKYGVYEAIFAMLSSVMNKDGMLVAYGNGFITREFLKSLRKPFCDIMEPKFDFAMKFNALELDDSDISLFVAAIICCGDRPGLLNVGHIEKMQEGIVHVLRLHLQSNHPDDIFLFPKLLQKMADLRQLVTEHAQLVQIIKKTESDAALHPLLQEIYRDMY
In short: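 HepG2, transient MRTU transfection, 24 h treatment. RT-PCR → FAM labelling → capillary electrophoresis. Fit vs DMSO, positive direction.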

Measured: AC50

N#Cc1ccc(N(CC(N)=O)CC(F)(F)F)cc1C(F)(F)F
active: [4] 170 µM
not listed: [16] | [17] | [18] | [19]
inactive: all other assays above

Cc1cccc(C)c1N
not listed: [7] | [11] | [13] | [14] | [15] | [17] | [18] | [19]
inactive: all other assays above

CCSC(=O)N(CC)C1CCCCC1
not listed: [6] | [10] | [11] | [15] | [17] | [18] | [19]
inactive: all other assays above

ClC1=C(Cl)[C@]2(Cl)[C@@H]3[C@@H](Cl)[C@H]4O[C@H]4[C@@H]3C1(Cl)C2(Cl)Cl
active: [1] 150 µM | [2] 65.1 µM | [4] 28.4 µM | [5] 60 µM | [6] 100 µM | [12] 11.2 µM | [14] 4.39 µM
not listed: [7] | [11] | [13] | [19]
inactive: all other assays above

O=S(=O)(O)C(F)(F)C(F)(F)C(F)(F)C(F)(F)F
not listed: [7] | [11] | [18]
inactive: all other assays above

— PubChem BioAssay (EPA / NIEHS)
